Source: PubChem BioAssay
RGS4 inhibitor = blocks human RGS4-accelerated GTP hydrolysis | Transcreener GDP fluorescence polarization, RGS4-accelerated GTP hydrolysis | Potency, µM (doses to about 114 µM), actives largely listed as inhibitors | AID 504845 | 0.039% of 390,000 active; note: nearly all actives have a fitted effect of over 75% in size
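MLSMR compounds (23 nl, pin-transferred) preincubated 10 min at room temperature with a 500nM (2x) first reagent, then RGS4 at 900nM (2x) plus Transcreener GDP mix added; fluorescence polarization (620/688 nm) read before and after 90 min at 30 °C.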
GLP1R cytotox = cytotoxic in the GLP-1 receptor inverse agonist counter-screen. HEK293 cAMP-luciferase reporter cells, luminescence, 24 h. Potency, µM (top dose mostly 38.3 µM), usual class: inhibitors. 0.13% of 410,000 active. AID 624418;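 note: loss of luciferase light is scored as toxicity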
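To flag toxic compounds, the library was rerun on cells for 24 hr at 37 deg C and 5% CO2. Viability-linked luminescence was captured 12 min after adding luciferase detection reagent.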
GLP1R ag = activates the human GLP-1 receptor; P43220; HEK293 GLP-1R CRE-luciferase, luminescence, 4-6 h; cells express a hypersensitive GLP-1R form; Potency, µM (doses to about 45.6 µM), actives largely listed as activators; 0.007% of 380,000 active
PTHR1 agonist = agonists of human PTHR1 parathyroid hormone receptor; 0.075% of 410,000 active; Q03431; Potency, µM (titrated, usually from 115 µM), hits mostly activators; HEK293 GP2 PTHR1 cells, GloSensor cAMP luminescence, 1 h; note: nearly all actives have a fitted effect of over 55% in size
Target sequence (Q03431 whole entry, looked up): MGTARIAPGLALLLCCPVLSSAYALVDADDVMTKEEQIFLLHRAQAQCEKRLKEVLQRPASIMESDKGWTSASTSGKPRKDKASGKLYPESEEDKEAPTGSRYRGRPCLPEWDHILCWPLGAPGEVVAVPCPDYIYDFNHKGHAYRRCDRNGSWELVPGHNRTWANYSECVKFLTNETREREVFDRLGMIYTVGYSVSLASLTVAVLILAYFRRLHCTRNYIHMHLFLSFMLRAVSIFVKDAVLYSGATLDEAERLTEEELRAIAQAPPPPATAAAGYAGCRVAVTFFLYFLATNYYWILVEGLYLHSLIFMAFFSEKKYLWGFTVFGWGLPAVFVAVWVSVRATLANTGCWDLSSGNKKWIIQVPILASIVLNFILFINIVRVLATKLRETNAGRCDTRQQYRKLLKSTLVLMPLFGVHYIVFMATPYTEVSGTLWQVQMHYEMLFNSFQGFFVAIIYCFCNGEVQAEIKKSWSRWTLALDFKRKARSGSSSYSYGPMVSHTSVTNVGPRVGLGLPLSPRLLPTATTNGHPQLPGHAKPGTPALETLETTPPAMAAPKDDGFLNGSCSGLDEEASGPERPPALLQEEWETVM
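HEK-293-derived GP2 cells expressing PTHR1 and a GloSensor cAMP reporter, 3,000/well, plated overnight, given luciferin plus IBMX (each 0.5 mM as added) for 1 h at 37 °C, then compound for 1 h at 37 °C. Luminescence was read after 15 min at room temperature.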
GLP1R inv ag = GLP-1 receptor (human) inverse agonism; HEK293 GLP-1R CRE-luciferase, luminescence, 24 h; GLP-1R form is constitutively active; Potency, µM (doses to about 38.3 µM), actives largely listed as inhibitors; 1.6% of 410,000 active; note: nearly all actives have a fitted effect of over 55% in size
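Using stably transfected HEK293 (constitutively active GLP-1R, cAMP-luciferase reporter), compounds were incubated 24 hr and luciferase measured by luminescence.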
Of the large screens only hits and unclear results are named; the others gave an inactive call. This is a sample that favours compounds with a hit; in the whole collection about 1.7% have one here. Calls come from the whole dose curve; as a rule, active = well fitted curve in the direction sought with a large enough effect; inconclusive = small, poorly fitted or top-dose-only effect, or another doubt; inactive = no such curve, though single readings can be large; an effect the other way counts as inactive or inconclusive.

CCCc1cc(C(=O)NC2CCCCC2)no1	none
CNc1ccccc1C(C)(C)c1cc(-c2ccco2)n[nH]1	GLP1R inv ag 7.94µM
CCCCN1CC(COCc2ccccc2)Oc2cccc(Oc3cc(C)c(C)c(C)c3)c2S1(=O)=O (stereo not given)	GLP1R inv ag 2.82µM
C[C@@H]1CN([C@@H](C)CO)C(=O)c2cc(N(C)C)ccc2O[C@@H](C)CCCCO[C@@H]1CN(C)S(=O)(=O)c1cccs1	none (no result: RGS4 inhibitor)
Cc1ccc(NC(NC(=O)c2cccs2)C(Cl)(Cl)Cl)cc1C (stereo not given)	GLP1R inv ag 13µM
CC(C)(C)N1C(=O)[C@H]2[C@@H](c3ccc(Br)cc3)N3C(=O)N(c4ccc(Br)cc4)C(=O)[C@@]3(Cc3ccccc3)[C@H]2C1=O	GLP1R inv ag 11µM
COc1ccc(/C=C2\SC(=S)N(CCC(=O)NCCCn3ccnc3)C2=O)cc1	GLP1R inv ag inconclusive
Cc1cc(Nc2cccc(Cl)c2)nc2ccc(NC(=O)COc3ccc(Cl)cc3)cc12	none
COc1ccnc(Oc2ccccc2)c1C(=O)N/C=N/OCc1ccccc1	none
c1cnc2cc3c(cc2n1)[C@@H]1CNC[C@@H]3C1	none (no result: RGS4 inhibitor, GLP1R cytotox, PTHR1 agonist, GLP1R inv ag)
CC(=O)Nc1ccc(NC(=O)C(C)N(C)CC(=O)Nc2ccccc2Br)cc1 (stereo not given)	none
CC(C)(C)c1ccc(CSC2=Nc3ccccc3C3=NC(CC(=O)NCc4cccs4)C(=O)N23)cc1 (stereo not given)	GLP1R inv ag 10µM (no result: GLP1R ag)
O=C(Nc1ccc(F)cc1F)c1cc(S(=O)(=O)N2CCCCC2)c[nH]1	GLP1R cytotox inconclusive, GLP1R inv ag inconclusive
Cc1ccc(NC2CCCN(C(=O)c3cc(C(C)C)nn3C)C2)cc1C (stereo not given)	GLP1R inv ag inconclusive (no result: RGS4 inhibitor)
COc1ccc(CNC(=O)c2cccc3c(-c4cnn(C)c4)coc23)cc1OC	GLP1R ag inconclusive (no result: RGS4 inhibitor)
O=C(NCc1ccc2c(c1)CCN2C(=O)c1ccncc1)c1ccc(Cl)cc1	none (no result: GLP1R ag)
CCOC(=O)Cn1cccc1-c1nc(-c2ccc(OC)cc2)c(-c2ccc(OC)cc2)s1	none (no result: RGS4 inhibitor, GLP1R cytotox, PTHR1 agonist, GLP1R inv ag)
COC(=O)c1ccc(C(=O)OC)c(NC(=O)c2cnn3c(C(F)F)cc(-c4ccccc4)nc23)c1	none (no result: GLP1R ag)
O=C(O)c1ccc(NCc2cccnc2)c([N+](=O)[O-])c1	PTHR1 agonist inconclusive
CC(Oc1cccc(Cl)c1)C(=O)Nc1cc(S(=O)(=O)N2CCOCC2)ccc1N1CCCCC1 (stereo not given)	GLP1R inv ag 10µM
CC(C)CCN1C(=O)N(c2ccccc2)C(=O)C1CC(=O)Nc1ccc(Cl)cc1 (stereo not given)	GLP1R inv ag 10µM (no result: GLP1R ag)
COCCn1c(C)cc(C(=O)CSc2cc(C)c3ccccc3n2)c1C	GLP1R inv ag 12.6µM
Cc1[nH]c2ccccc2c1C(C[N+](=O)[O-])c1cccs1 (stereo not given)	GLP1R inv ag inconclusive
Cc1cc(=O)[nH]c(SCC(=O)N2CCN(c3ccccc3)CC2)n1	none (no result: GLP1R ag)
CC(C)c1ccc(C2(C)NC(=O)N(CC(=O)NC3CCCC(C)C3C)C2=O)cc1 (stereo not given)	GLP1R inv ag inconclusive
CCc1ccc(C(=O)NNc2cc(Cl)cc(Cl)c2)cc1	GLP1R inv ag 1µM
NC(=S)c1ccc[n+]([O-])c1	RGS4 inhibitor inconclusive
CC(C)Cc1nc(N2CCN(C(=O)c3ccco3)CC2)c(C#N)c2c1CCCC2	GLP1R inv ag 8.9µM
COc1cc(CNCCO)cc(Br)c1OCc1ccccc1Cl	GLP1R cytotox inconclusive, GLP1R inv ag 6.3µM
O=c1c2cnn(-c3ccccc3)c2nc(-c2cccs2)n1-c1cccc(Cl)c1	GLP1R inv ag 8.91µM
COC(=O)c1cc(=O)n(Cc2ccco2)c(=Nc2ccc(F)c(Cl)c2)s1	GLP1R inv ag 2.8µM
Cc1c(C(=O)N2CCN(C(c3ccccc3)c3ccccc3)CC2)oc2ccccc12	GLP1R inv ag 4.47µM
CCSc1nc2sc3c(c2c(=O)n1-c1ccc(C)cc1)CCCC3	PTHR1 agonist inconclusive (no result: GLP1R ag)
CCOc1ccc(CCNC(=O)C2CCN(C(=O)N3CC(CC)Oc4ccccc43)CC2)cc1 (stereo not given)	none (no result: GLP1R ag)
Cc1ccc(S(=O)(=O)NCC(c2ccc3c(c2)OCO3)N2CCOCC2)cc1 (stereo not given)	none
O=C(Nc1nccs1)C12CC3CC(C1)CC(C(=O)Nc1nccs1)(C3)C2	GLP1R inv ag 4.5µM
CS(=O)(=O)Cc1ccc(C(=O)N2CCCC2c2cccs2)cc1 (stereo not given)	none
O=C(Nc1cccc(S(=O)(=O)N2CCCCC2)c1)Nc1ccc(Cl)cc1Cl	GLP1R cytotox inconclusive, GLP1R inv ag 3.55µM
Cc1cccc(CC2C(=O)Nc3ccccc32)c1 (stereo not given)	none (no result: GLP1R ag)
CC(=O)Nc1ccc(S(=O)(=O)NCC2CCC(C(=O)NCCN(CC(C)C)CC(C)C)CC2)cc1 (stereo not given)	none (no result: GLP1R ag)
CCOc1cc(N2CCOCC2)c(OCC)cc1NC(=O)CC12CC3CC(CC(C3)C1)C2	GLP1R inv ag 1µM
CC1CCCC(NC(=O)c2cccc(S(=O)(=O)NCc3ccccc3)c2)C1C (stereo not given)	GLP1R inv ag 11µM
COc1ccccc1-c1oc2ccccc2c1C#CC(C)(C)O	GLP1R inv ag 10µM
CCOc1ccc(C(=O)Nc2c(C)nc(Nc3ccccc3)nc2Nc2ccccc2)cc1OCC	GLP1R inv ag 10µM
COc1ccc2c(c1)c(CC(=O)Nc1ccccc1OC)c(C)n2C(=O)c1ccc(Cl)cc1	GLP1R inv ag 10µM
Cc1cc(NC(=O)CON=C(N)CC(=O)Nc2ccccc2Cl)ccc1Br	GLP1R inv ag 10µM
Cc1cc(C)cc(-n2ccnc(NCc3ccc(F)cc3)c2=O)c1	none (no result: GLP1R ag)
C=CCn1c(C2CC2)n[nH]c1=S	none
S=C(NCCCN1CCOCC1)N1CCN(c2nc(-c3ccccc3)cs2)CC1	GLP1R inv ag inconclusive
CC(C)c1ccc(NC2CCCN(C(=O)CC3CCCC3)C2)cc1 (stereo not given)	GLP1R inv ag 6.3µM
CN(c1ccccc1)c1ccc(/C=C(/CCC(=O)O)c2nc3ccccc3s2)cc1[N+](=O)[O-]	RGS4 inhibitor inconclusive, GLP1R inv ag 11.2µM
N#CCCN(NC(=O)OCc1ccccc1)C(=O)OCc1ccccc1	none
COc1ccc(-n2cc(CNCCc3nc(C)cc(C)n3)c(-c3ccccc3Cl)n2)cc1	GLP1R cytotox inconclusive, GLP1R inv ag 10µM
CCN(CC)S(=O)(=O)c1cccc(C(=O)Nc2nc3cc4c(cc3s2)OCCO4)c1	GLP1R inv ag 11µM
CC(C)(C)c1ccc(C(=O)NNc2cc(Cl)cc(Cl)c2)cc1	GLP1R inv ag inconclusive
CN(C)S(=O)(=O)c1cccc(N=C2SCCN2Cc2ccccc2)c1	GLP1R inv ag 11µM
Cc1ccc(-n2nnnc2SCCNS(=O)(=O)c2ccccc2)cc1C	GLP1R inv ag 11µM
COc1nnc(-c2ccc(N3CCCCC3)c(NC(=O)c3ccc(C)cc3)c2)c2ccccc12	none
Cc1ccc(C)n1-n1c(C)nc2sc3c(c2c1=O)CCCCC3	GLP1R inv ag 11µM
